A number with no mark means an inactive call. Records with an inconclusive call do not appear. Where a call stands in place of a potency, no number is given. Calls of active or inactive are those of the source. Unless noted, the call rests on the fitted dose curve; in most records, active means well fitted cell-killing curve with a large enough effect in the repeat runs; inconclusive means weak or mixed curves; inactive means flat fitted curve, though single readings scatter.
Target: Androgen receptor (Homo sapiens) (UniProt P10275)
Sequence (P10275 whole entry, looked up): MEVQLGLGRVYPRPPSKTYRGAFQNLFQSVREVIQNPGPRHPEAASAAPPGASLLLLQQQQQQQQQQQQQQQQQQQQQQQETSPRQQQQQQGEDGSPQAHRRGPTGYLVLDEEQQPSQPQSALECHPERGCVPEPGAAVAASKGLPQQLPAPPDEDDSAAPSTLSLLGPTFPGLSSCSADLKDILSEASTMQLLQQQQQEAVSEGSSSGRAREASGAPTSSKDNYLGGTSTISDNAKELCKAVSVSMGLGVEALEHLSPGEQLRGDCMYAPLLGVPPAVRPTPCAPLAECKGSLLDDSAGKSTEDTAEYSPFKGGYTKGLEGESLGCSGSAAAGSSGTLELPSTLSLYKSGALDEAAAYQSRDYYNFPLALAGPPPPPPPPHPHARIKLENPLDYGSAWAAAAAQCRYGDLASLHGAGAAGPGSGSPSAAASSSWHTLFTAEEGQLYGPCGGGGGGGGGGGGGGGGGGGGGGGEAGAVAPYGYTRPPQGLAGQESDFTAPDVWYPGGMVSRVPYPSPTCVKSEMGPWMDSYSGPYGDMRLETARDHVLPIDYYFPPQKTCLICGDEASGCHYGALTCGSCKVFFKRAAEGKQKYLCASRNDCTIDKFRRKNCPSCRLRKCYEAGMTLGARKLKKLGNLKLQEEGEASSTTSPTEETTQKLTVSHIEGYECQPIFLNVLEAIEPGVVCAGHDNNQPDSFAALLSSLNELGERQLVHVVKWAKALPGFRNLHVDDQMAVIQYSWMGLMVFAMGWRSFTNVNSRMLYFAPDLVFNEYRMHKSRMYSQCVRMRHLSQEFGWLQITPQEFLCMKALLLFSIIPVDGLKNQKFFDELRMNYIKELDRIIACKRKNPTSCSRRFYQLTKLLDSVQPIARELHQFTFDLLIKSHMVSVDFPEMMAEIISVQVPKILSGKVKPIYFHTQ
Assay: qHTS assay to identify small molecule agonists of the androgen receptor (AR) signaling pathway in the presence of an antagonist (AID 1259381; calls by dose curve; further: nearly all actives have a fitted effect of over 15% in size)
Conditions: MDA-kb2 MMTV-luciferase, AR agonist + nilutamide, 16 h; series mostly up to 42.5 µM
How it was run: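 Test compounds at 15 concentrations were incubated for 16hr with MDA-kb2 reporter cells in presence of 3.0uM nilutamide (final). Signal: ONE-Glo luciferase luminescence.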
In the case of `CC1=C(CC(=O)O)c2cc(F)ccc2/C1=C\c1ccc(S(C)(=O)=O)cc1`, the Potency is reported as “inactive”.
In the case of `CCc1cc2cc(OC)c(OC)cc2c(Cc2ccccc2)n1`, the Potency is reported as “inactive”.
For `CN1CCN(C2=Nc3cc(F)ccc3Cc3ccccc32)CC1`, the Potency was “inactive”.
With `O=Cc1ccc(O)c(O)c1O` the Potency was “inactive”.
In the case of `Cc1nc(-c2ccccn2)ncc1C(=O)Nn1cc(C)c2cc(F)ccc21`, the Potency is reported as “inactive”.
In the case of `COC(=O)C(C)O` (stereo not given), the Potency is reported as “inactive”.

System: not listed separately
Assay: qHTS assay to identify small molecule antagonists of the estrogen receptor beta (ER-beta) signaling pathway - cell viability counter screen (AID 1259382);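 further: HEK293T cells carrying ER-beta-UAS-bla reporter stimulated with estradiol; nearly all actives have a fitted effect of over 55% in size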
Conditions: ER-beta-UAS-bla HEK293T viability, CellTiter-Glo luminescence, 16 h; series mostly up to 92.4 µM
How it was run: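 In this multiplexed counter screen, cells were seeded at 2,000 per well in medium with 2% charcoal-stripped FBS and incubated 6 hr before compound and 1nM final E2 were added. Sixteen hours later, ATP-based luminescence reported viability.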
In the case of `CC1=C(CC(=O)O)c2cc(F)ccc2/C1=C\c1ccc(S(C)(=O)=O)cc1`, the outcome is reported as “inactive”.
In the case of `Cc1ccc([N+](=O)[O-])c(N)c1`, the outcome is reported as “inactive”.
For `CC1(C)O[C@@H]2C[C@H]3[C@@H]4CCC5=CC(=O)CC[C@]5(C)[C@@]4(F)[C@@H](O)C[C@]3(C)[C@]2(C(=O)CCl)O1`, the outcome was “inactive”.
In the case of `CS(=O)(=O)c1ccc([C@@H](O)[C@@H](CF)NC(=O)C(Cl)Cl)cc1`, the outcome is reported as “inactive”.
In the case of `Cc1c(-c2ccccc2)oc2c(C(=O)OCCN3CCCCC3)cccc2c1=O`, the outcome is reported as “inactive”.
For `CCc1cc2cc(OC)c(OC)cc2c(Cc2ccccc2)n1`, the outcome was “inactive”.
In the case of `CCN(CC)CCOc1ccc(Cc2ccccc2)cc1`, the outcome is reported as “inactive”.
With `CCc1cc(Cl)c(OC)c(C(=O)NC[C@@H]2CCCN2CC)c1O` the outcome was “inactive”.
In the case of `CC(=O)Nc1ccc(C)c(Cl)c1`, the outcome is reported as “inactive”.
With `CCCCOc1cc(C(=O)NCCN(CC)CC)c2ccccc2n1` the outcome was “inactive”.
Compound `O=C(O)c1ccccc1Nc1cc(Cl)ccc1C(=O)O` has an activity change, negative = cytotoxicity of -13.6% [at 19 µM].
In the case of `Oc1ccccc1F`, the outcome is reported as “inactive”.
In the case of `CC(C)OC(C)C`, the outcome is reported as “inactive”.
With `Nc1ccc(Oc2ccc(N)c(N)c2)cc1` the outcome was “inactive”.
Compound `COC(=O)c1ccc2cc(C(=O)OC)ccc2c1` has an activity change, negative = cytotoxicity of -4.09% [at 19 µM].
With `Cc1ccc([N+](=O)[O-])cc1Cl` the outcome was “inactive”.
In the case of `CN(CC1(C)CCCO1)S(=O)(=O)c1ccc(Cl)c(S(N)(=O)=O)c1` (stereo not given), the outcome is reported as “inactive”.
In the case of `CC(C)(CO)[C@@H](O)C(=O)NCCC(=O)O`, the outcome is reported as “inactive”.
In the case of `C=CC1CO1` (stereo not given), the outcome is reported as “inactive”.
With `NC1=NCC2c3ccccc3Cc3ccccc3N12` (stereo not given) the outcome was “inactive”.
With `CC[C@H]1CC[C@H](NCc2cc3c(cc2OC)[C@H]2C[C@H]2C(=O)N3C)[C@H](c2ccccc2)N1` the outcome was “inactive”.
For `CCC(=O)O[C@]1(C(=O)SCF)[C@H](C)C[C@H]2[C@@H]3C[C@H](F)C4=CC(=O)C=C[C@]4(C)[C@@]3(F)[C@@H](O)C[C@@]21C`, the outcome was “inactive”.
In the case of `C[C@]12C(=O)OC(=O)[C@H]1[C@H]1C=C[C@@H]2C1`, the outcome is reported as “inactive”.
In the case of `CN1[C@@H]2CC[C@H]1CC(OC(=O)c1c[nH]c3ccccc13)C2` (stereo not given in full), the outcome is reported as “inactive”.
With `CCC(=O)Nc1ccc(O)cc1` the outcome was “inactive”.
In the case of `ClC(Cl)Cl`, the outcome is reported as “inactive”.
For `CC(C)O`, the outcome was “inactive”.
With `COC(=O)C(C)O` (stereo not given) the outcome was “inactive”.

Target: Estrogen receptor (Homo sapiens) (UniProt P03372)
Sequence (P03372 whole entry, looked up): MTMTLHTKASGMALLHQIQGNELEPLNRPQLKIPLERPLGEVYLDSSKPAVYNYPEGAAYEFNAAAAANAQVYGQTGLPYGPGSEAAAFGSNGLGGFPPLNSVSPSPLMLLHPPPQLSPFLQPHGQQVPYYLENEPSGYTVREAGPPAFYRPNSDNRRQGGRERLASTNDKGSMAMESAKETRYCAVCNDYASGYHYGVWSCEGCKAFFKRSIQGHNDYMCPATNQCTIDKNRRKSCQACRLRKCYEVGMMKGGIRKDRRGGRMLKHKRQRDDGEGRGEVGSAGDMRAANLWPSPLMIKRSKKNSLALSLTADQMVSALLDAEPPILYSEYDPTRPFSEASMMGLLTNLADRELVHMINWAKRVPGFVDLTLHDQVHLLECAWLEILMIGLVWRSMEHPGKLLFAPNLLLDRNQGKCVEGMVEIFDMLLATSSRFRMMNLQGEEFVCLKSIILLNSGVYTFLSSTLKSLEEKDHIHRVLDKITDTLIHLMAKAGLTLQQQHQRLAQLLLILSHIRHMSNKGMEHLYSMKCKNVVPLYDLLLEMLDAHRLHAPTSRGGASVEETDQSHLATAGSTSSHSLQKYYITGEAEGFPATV
Assay: qHTS assay to identify small molecule agonists of the estrogen receptor alpha (ER-alpha) signaling pathway in the presence of an antagonist (AID 1259383; calls by dose curve; further: top concentration of the series differs between compounds; nearly all actives have a fitted effect of over 15% in size)
Conditions: VM7Luc4E2 cells, ERE-luciferase, +ICI-182,780, 22 h; series mostly up to 92.4 µM
How it was run: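 Stably transfected VM7Luc4E2 reporter cells, kept 5 days in charcoal-stripped serum, received ICI-182,780 at 10.0nM final before compound addition. Following 22hr incubation at 37C and 5% CO2, luciferase signal was read by luminescence.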
With `CC1=C(CC(=O)O)c2cc(F)ccc2/C1=C\c1ccc(S(C)(=O)=O)cc1` the Potency was “inactive”.
In the case of `CC1(C)O[C@@H]2C[C@H]3[C@@H]4CCC5=CC(=O)CC[C@]5(C)[C@@]4(F)[C@@H](O)C[C@]3(C)[C@]2(C(=O)CCl)O1`, the Potency is reported as “inactive”.
For `CS(=O)(=O)c1ccc([C@@H](O)[C@@H](CF)NC(=O)C(Cl)Cl)cc1`, the Potency was “inactive”.
In the case of `Cc1c(-c2ccccc2)oc2c(C(=O)OCCN3CCCCC3)cccc2c1=O`, the Potency is reported as “inactive”.
For `CCc1cc2cc(OC)c(OC)cc2c(Cc2ccccc2)n1`, the Potency was “inactive”.
In the case of `CCN(CC)CCOc1ccc(Cc2ccccc2)cc1`, the Potency is reported as “inactive”.
In the case of `CCc1cc(Cl)c(OC)c(C(=O)NC[C@@H]2CCCN2CC)c1O`, the Potency is reported as “inactive”.
For `CN1CCN(C2=Nc3cc(F)ccc3Cc3ccccc32)CC1`, the Potency was “inactive”.
With `Cc1nc(N)nc(N)c1-c1ccc(Cl)c(Cl)c1` the Potency was “inactive”.
In the case of `O=C(O)c1ccccc1Nc1cc(Cl)ccc1C(=O)O`, the activation is reported as -1.25% [at 19 µM].
For `Cc1nc(-c2ccccn2)ncc1C(=O)Nn1cc(C)c2cc(F)ccc21`, the Potency was “inactive”.

From PubChem BioAssay (Tox21)
